TDP1 inh – blocks human tyrosyl-DNA phosphodiesterase 1 | recombinant TDP1, AlphaScreen DNA substrate cleavage | Potency, µM (series often up to 130 µM), for the others: at the top dose activity change, negative = inhibition, hits mostly inhibitors | actives 0.28% (n = 350,000) | AID 485290; also: potency is read from the fitted curve at half-maximal effect; % is scaled to controls: 0 for no effect and ±100 for the full control effect; nearly all actives have a fitted effect of over 40% in size
Target sequence (Q9NUW8 whole entry, looked up): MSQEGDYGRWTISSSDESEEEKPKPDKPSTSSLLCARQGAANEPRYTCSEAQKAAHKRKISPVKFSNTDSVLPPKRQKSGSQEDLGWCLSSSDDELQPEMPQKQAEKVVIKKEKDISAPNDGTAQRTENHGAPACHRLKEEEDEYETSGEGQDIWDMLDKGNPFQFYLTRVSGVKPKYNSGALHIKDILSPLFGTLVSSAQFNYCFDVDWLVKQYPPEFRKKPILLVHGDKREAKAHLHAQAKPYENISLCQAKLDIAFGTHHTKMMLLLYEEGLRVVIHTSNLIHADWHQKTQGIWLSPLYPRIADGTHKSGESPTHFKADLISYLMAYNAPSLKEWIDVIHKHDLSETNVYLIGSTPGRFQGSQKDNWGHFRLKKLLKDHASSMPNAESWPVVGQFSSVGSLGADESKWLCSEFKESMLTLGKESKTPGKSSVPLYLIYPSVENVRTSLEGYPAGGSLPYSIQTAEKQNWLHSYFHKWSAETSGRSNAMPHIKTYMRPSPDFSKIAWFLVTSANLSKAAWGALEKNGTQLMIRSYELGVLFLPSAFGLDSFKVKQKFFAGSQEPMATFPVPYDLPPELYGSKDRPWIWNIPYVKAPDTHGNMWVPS
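Enzyme-compound mixtures sat 15 min at room temperature, followed by a 5 min reaction with 15 nM final substrate and 10 min with AlphaScreen beads. Recombinant human Tdp1 was used at 1 nM final.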
TGFb inhibitor – blocks TGF-b signaling | AID 588855 | Potency, µM (series often up to 46.1 µM), without a hit: at the top dose activity, negative = inhibition, most hits filed as inhibitors | actives 1.2% (n = 410,000) | HepG2 CAGA-GFP TGF-b/SMAD3 reporter, GFP fluorescence, 18 h; TGF-beta stimulated, 500 pg/mL final; also: potency is read from the fitted curve at half-maximal effect; % is scaled to controls: 0 for no effect and ±100 for the full control effect; nearly all actives have a fitted effect of over 65% in size
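Per well, imaged GFP fluorescence of HEPG2 CAGA-GFP cells gives the signal; cells get compound, then TGF-beta (500 pg/mL final), 18 h at 37 degrees C; %Activity versus -TGF-beta and +DMSO controls.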
DT40 TDP1 no CPT – qHTS for Inhibitors of human tyrosyl-DNA phosphodiesterase 1 (TDP1): qHTS in cells in absence of CPT; DT40 Tdp1-/- hTDP1 cells, no CPT, ATP luminescence, 48 h; Potency, µM (titrated, usually from 46.2 µM), inactives show at the top dose activity change, negative = growth inhibition, usual class: inhibitors; actives 15% (n = 420,000); AID 686978, 2013; also: potency is read from the fitted curve at half-maximal effect; % is scaled to controls: 0 for no effect and ±100 for the full control effect; nearly all actives have a fitted effect of over 55% in size
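Readout: luminescence from CellTiter-Glo after 30 min in the dark at RT. Cells: DT40 Tdp1-/- with stable hTDP1, 400/well. Exposure: compounds alone, ≥48 hr, 37 °C.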
IL1B secr inh – inflammasome signaling inhibition, IL-1 beta readout. THP-1 LPS/ATP IL-1B secretion, AlphaLISA, 16 h; active compounds read low. activity change, % at 57.5 µM. actives 4.7% (n = 360,000). AID 743279; in the data active = activity change below about -50%; inconclusive = mostly about -30% to -49%; also: % is scaled to controls: 0 for no effect and ±100 for the full control effect
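Secreted IL-1B measured by AlphaLISA bead assay after 16 h compound exposure of THP-1 cells; compounds (final up to 57.5 uM) added 1 h before LPS (250 ng/mL) and ATP (1.25 mM) stimulation; lower signal means less secretion.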
TDP1 cell CPT – DT40-hTDP1 cell growth loss with CPT | chicken DT40 Tdp1-/-;hTDP1 cells + 20 nM CPT, ATP luminescence, 48 h | Potency, µM (series often up to 46.2 µM), inactives show at the top dose activity change, negative = growth inhibition, hits mostly inhibitors | actives 12% (n = 420,000) | AID 686979; also: potency is read from the fitted curve at half-maximal effect; % is scaled to controls: 0 for no effect and ±100 for the full control effect; nearly all actives have a fitted effect of over 55% in size
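Chicken DT40 Tdp1-/- cells stably complemented with human TDP1 were seeded at 400 cells/well in medium containing 20 nM camptothecin, exposed to pin-transferred compounds, and grown at 37 °C for at least 48 hr. Viability was read as ATP luminescence.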
HepG2 tox – kills HepG2 cells in TGF-b inhibitor counter-screen | HepG2 CAGA-GFP viability, ATP luminescence, 18 h | Potency, µM (titrated, usually from 46.1 µM), without a hit: top-dose activity change, negative = cytotoxicity, usual class: cytotoxic | actives 0.76% (n = 410,000); also: potency is read from the fitted curve at half-maximal effect
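CellTiter-Glo luminescence gave cytotoxicity after 18 hours at 37 degrees C. The cells were HepG2 CAGA-GFP in 1% FBS DMEM, stimulated with 500 pg/mL TGF-beta after compound addition. %Activity was normalised to no-cell wells (complete cell-killing) and DMSO (no toxicity), and curves were fitted and classified.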
Numbers without * were called inactive; ! = a repeat was not active; [ ] = another dose, or the depositor's remark. The list is not random: actives were taken first. Their share in the collection is about 19%. Unless noted, calls follow the shape of the dose curve; as a rule, active = well fitted curve in the direction sought with a large enough effect; inconclusive = small, poorly fitted or top-dose-only effect, or another doubt; inactive = no such curve, though single readings can be large; an effect the other way counts as inactive or inconclusive.

Results for COc1cc(C(O)c2nc(-c3ccc(F)c(Cl)c3)cs2)ccc1F (stereo not drawn) ?
TGFb inhibitor: -23%; DT40 TDP1 no CPT: inconclusive; IL1B secr inh: inconclusive; TDP1 cell CPT: inconclusive; HepG2 tox: -43%

What do the screens show for `COc1cccc(Cn2c(=O)cnc3cnc(N4CCN(C)CC4)nc32)c1`?
DT40 TDP1 no CPT: -13%; TDP1 cell CPT: inconclusive

Results for Cc1ccc(-n2c(SCc3ccc(C#N)cc3)nnc2-c2ccccn2)cc1 ?
TDP1 inh: 0%; TGFb inhibitor: -13%; DT40 TDP1 no CPT: -20%; IL1B secr inh: -25; TDP1 cell CPT: -17%; HepG2 tox: -20%

How did COc1cc(NC(=O)CN2CCN(CC(=O)Nc3ccc(F)cc3)CC2)cc(OC)c1 do in these assays?
TDP1 inh: 1%; TGFb inhibitor: -12%; DT40 TDP1 no CPT: -20%; TDP1 cell CPT: -27%; HepG2 tox: -28%

How did O=c1n(-c2ccccc2)c(=O)n2n1CC[C@H]1/C(=N\OC[C@@H](O)COCc3ccco3)[C@H]3O[C@@H]3[C@@H](O)[C@@H]12 do in these assays?
TDP1 inh: 6%[21 µM]

What do the screens show for `CCN1c2ccccc2-c2nc(SCC(=O)NCc3ccc(Cl)cc3)ncc2S1(=O)=O`?
TDP1 inh: 5%; TGFb inhibitor: 2%; DT40 TDP1 no CPT: inconclusive; TDP1 cell CPT: inconclusive; HepG2 tox: -13%

Results for N#Cc1ccc(/C=C2/C=Cc3ccccc32)cc1 ?
TGFb inhibitor: -20%; DT40 TDP1 no CPT: -1%; TDP1 cell CPT: inconclusive; HepG2 tox: 5%

How did O=c1[nH]c2cc3c(cc2cc1C(c1nnnn1CC1CCCO1)N1CCCC1)OCO3 (stereo not drawn) do in these assays?
TDP1 inh: 2%; TGFb inhibitor: 2%; DT40 TDP1 no CPT: -15%; IL1B secr inh: -6; TDP1 cell CPT: -7%; HepG2 tox: 0%

Results for COc1ccc2c(c1)c(=O)c(C(=O)c1ccc(C)c(C)c1)cn2CC(=O)Nc1ccc2c(c1)OCCO2 ?
TDP1 inh: 1%; TGFb inhibitor: -27%; DT40 TDP1 no CPT: inconclusive; TDP1 cell CPT: -23%; HepG2 tox: -20%

How did CN(C)CCNC(=O)c1cccc(-c2cnc3c(NC=O)cc(-c4ccc(S(C)(=O)=O)cc4)cn23)c1 do in these assays?
TGFb inhibitor: -5%; DT40 TDP1 no CPT: 7%; IL1B secr inh: -5; TDP1 cell CPT: 8%; HepG2 tox: -6%

How did COc1cccc2nccc(/C=C/c3ccc(N(C)C)cc3)c12 do in these assays?
TGFb inhibitor: 18%; DT40 TDP1 no CPT: 13µM*; TDP1 cell CPT: 32µM*; HepG2 tox: -23%

What do the screens show for `O=C(N/N=C/c1cc(Cl)cc([N+](=O)[O-])c1O)c1cc(-c2ccccn2)nc2ccccc12`?
TGFb inhibitor: inconclusive; DT40 TDP1 no CPT: 15µM*; IL1B secr inh: 131; TDP1 cell CPT: 6.5µM*; HepG2 tox: -27%

What do the screens show for `COc1cc(/C=N/N(C)C)cc(Br)c1O`?
TDP1 inh: 1%; TGFb inhibitor: -1%; DT40 TDP1 no CPT: 1%; IL1B secr inh: -4; TDP1 cell CPT: -2%; HepG2 tox: 4%

How did COc1ccc(-n2c(CCc3ccccc3)nnc2SCC(=O)NCc2ccccc2)cc1 do in these assays?
TDP1 inh: 6%; TGFb inhibitor: -4%; DT40 TDP1 no CPT: inconclusive; IL1B secr inh: -52*; TDP1 cell CPT: inconclusive; HepG2 tox: -22%

Results for Cc1cccc(NC2=C/C(=N/S(=O)(=O)c3cccs3)c3ccccc3C2=O)c1 ?
TDP1 inh: 3%; TGFb inhibitor: inconclusive; DT40 TDP1 no CPT: 3.3µM*; IL1B secr inh: -83*; TDP1 cell CPT: 3.7µM*; HepG2 tox: 1%

How did O=C(NCC1CCCO1)c1ccc(NC(=O)c2cccc(Cl)c2)cc1 (stereo not drawn) do in these assays?
TGFb inhibitor: -18%; DT40 TDP1 no CPT: -28%; IL1B secr inh: 1; TDP1 cell CPT: -5%; HepG2 tox: -23%

What do the screens show for `COC(=O)c1cc(N=Nc2sc(N)nc2C)cc(C(=O)OC)c1`?
TGFb inhibitor: -5%; DT40 TDP1 no CPT: 13µM*; IL1B secr inh: -19; TDP1 cell CPT: inconclusive; HepG2 tox: -21%

What do the screens show for `CCOC(=O)c1cn(Cc2cccc(Cl)c2)nn1`?
TDP1 inh: 3%; TGFb inhibitor: -13%; DT40 TDP1 no CPT: -5%; IL1B secr inh: -3; TDP1 cell CPT: 1%; HepG2 tox: 3%

Results for Cc1nc2ccccc2n1C1CCN(CC(=O)Nc2ccccc2Br)CC1 ?
TDP1 inh: 0%; TGFb inhibitor: inconclusive; DT40 TDP1 no CPT: 13µM*; IL1B secr inh: -51*; TDP1 cell CPT: inconclusive; HepG2 tox: -34%

How did COc1ccccc1CNC(=O)c1ccc(CS(=O)(=O)c2c(Cl)cccc2Cl)o1 do in these assays?
TDP1 inh: 5%; TGFb inhibitor: -32%; DT40 TDP1 no CPT: inconclusive; TDP1 cell CPT: inconclusive; HepG2 tox: -1%

Results for CCCCOCCCNc1ncnc2c1[nH]c1ccccc12 ?
TDP1 inh: 0%; TGFb inhibitor: inconclusive; DT40 TDP1 no CPT: 2.3µM*; IL1B secr inh: -95*; TDP1 cell CPT: 2.1µM*; HepG2 tox: -38%

How did Cc1c(C(=O)OCCOC(C)C)[nH]c2c1C(=O)CC(c1ccco1)C2 (stereo not drawn) do in these assays?
TDP1 inh: -5%; TGFb inhibitor: inconclusive; DT40 TDP1 no CPT: 0.0052µM*; IL1B secr inh: 97; TDP1 cell CPT: 0.023µM*; HepG2 tox: -20%

What do the screens show for `CN(c1ccc([N+](=O)[O-])cc1/C=N/NC(=O)COc1ccccc1)C1CCCCC1`?
TDP1 inh: 0%; TGFb inhibitor: 11%; DT40 TDP1 no CPT: 16µM*; IL1B secr inh: -3; TDP1 cell CPT: inconclusive; HepG2 tox: 3%

How did O=[N+]([O-])c1ccc(N2CCC(=NOCc3ccc(Cl)cc3)CC2)cc1 do in these assays?
TDP1 inh: -1%; TGFb inhibitor: inconclusive; DT40 TDP1 no CPT: 10µM*; IL1B secr inh: inconclusive; TDP1 cell CPT: 21µM*; HepG2 tox: -1%

Results for CC(C)C[C@H]1CN(CCCC[C@H]2CNC(=O)C(=O)N2CCc2ccccc2)C(=O)C(=O)N1CCc1ccc(O)cc1 ?
DT40 TDP1 no CPT: -6%; IL1B secr inh: -3; TDP1 cell CPT: 0%

How did CNC(=O)c1cc(Nc2nnc(-c3ccc(O)cc3)c3ccccc23)ccc1OC do in these assays?
TDP1 inh: 7%; TGFb inhibitor: 6%; DT40 TDP1 no CPT: inconclusive; IL1B secr inh: -59*; TDP1 cell CPT: 16µM*!; HepG2 tox: 3%

Screening results (PubChem)
